# Potency and affinity values are given separately. Activity calls are given as the source filed them. A call without a number means that no potency is given here. How the calls were made is not given here.
# Target: KSHV LANA C-terminal domain (residues 932-1162) binding to LBS DNA (UniProt O40947)
# Assay: KSHV LANA DNA-binding disruption – biochemical, fluorescence polarization, cherry-picked samples, dose response (AID 504725)
# Details: MBP-C-LANA / FAM-LBS DNA fluorescence polarization, percent change from plate compound-well median; series mostly up to 35 µM
row,Compound,outcome
1,O=C(Cn1c2ccccc2c2nc3n(c(=O)c21)CCS3)Nc1ccccc1C(F)(F)F,inactive
2,C=CC[C@@H](CC(=O)N(CCO)Cc1ccccc1)C(=O)NC[C@H](OC(=O)[C@@H](CC=C)CC(=O)OC(C)(C)C)c1ccccc1,inactive
3,O=C(c1cnn2c(-c3ccccc3)cc(-c3ccccc3)nc12)N1CCN(Cc2ccccc2)CC1,inactive
4,CCNc1nc(NC(C)C)nc(NS(=O)(=O)c2ccc(N)cc2)n1,inactive
5,COc1ccc(NC(=O)COC(=O)c2c(-c3ccccc3)noc2C)cc1,inactive
6,O=C(CC1CCCC1)N1CCN(S(=O)(=O)c2ccccc2)CC1,inactive
7,CC(C)CN(C(=O)CSc1nncn1C)C1CCS(=O)(=O)C1 (stereo not given),inactive
8,CSc1n[nH]c(=O)n1-c1cccc(Cl)c1,inactive
9,O=C1c2c(O)ccc(O)c2C(=O)c2c(NCCNCCO)ccc(NCCNCCO)c21,inactive
10,Cc1cc(C)n2nc(C(=O)OC(C)C(=O)c3cc(C)c(C)cc3C)nc2n1 (stereo not given),inactive

# Source: PubChem BioAssay AID504725 (Broad Institute, 2011)
